From PubChem BioAssay (NCATS) come the findings set out here.

Results filed as inconclusive are left out. Where a call stands in place of a potency, no number is given. Calls of active or inactive are those of the source. Unless noted, the call rests on the fitted dose curve; in most records, active means well fitted curve in the direction sought with a large enough effect; inconclusive means small, poorly fitted or top-dose-only effect, or another doubt; inactive means no such curve, though single readings can be large; an effect the other way counts as inactive or inconclusive.

The test system of the first assay is TAB109. Put plainly: qHTS profiling for inhibitors of Plasmodium falciparum proliferation (AID 504749). Further: nearly all actives have a fitted effect of over 60% in size. Further: potency means the concentration at half of the fitted maximal effect. As to conditions: P. falciparum in erythrocytes, SYBR Green DNA, 72 h; series mostly up to 28.7 µM. Summed up:
(§1)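 P. falciparum-infected erythrocytes (0.3% parasitemia, 2.5% hematocrit) incubated with compound 72 h at 37 C, 5% CO2. Parasite DNA detected by SYBR Green after lysis, overnight at room temperature; normalised to 0.29 uM artemisinin and DMSO.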
(In general: In qHTS, concentration-response curves come from the screen itself.)
`CC(C)NC[C@H](O)COc1ccc(CC(N)=O)cc1`: the Potency result is “inactive”.
The same measure, in the same setting: as for `CC(O)C(O)[C@H]1CNc2nc(N)[nH]c(=O)c2N1` (stereo partly specified), the entry is “inactive”; as for `CCCCCCCCCCCCCCCCCCOC[C@H](COP(=O)([O-])OCC[N+](C)(C)C)OC`, “inactive”.
Same read-out and setting: next, `c1ccc(C2CN3CCSC3=N2)cc1` (stereo unspecified): 4.47 µM (active).
The same measure, in the same setting: as for `CCCCCCCCCCCCCCC[C@H](O)[C@H](N)CO`, the entry is “inactive”.

The next assay deals with TAB113. The assay is described as above. As to conditions: P. falciparum in erythrocytes, SYBR Green DNA, 72 h; series mostly up to 28.7 µM. Summed up:
as §1
Take `CC(C)NC[C@H](O)COc1ccc(CC(N)=O)cc1`: the Potency entry was “inactive”.
Still for that read-out and setting: next, `CC(O)C(O)[C@H]1CNc2nc(N)[nH]c(=O)c2N1` (stereo partly specified): “inactive”; `CN1C2CCC1CC(OC(c1ccccc1)c1ccccc1)C2` (stereo unspecified): “inactive”; `CCCCCCCCCCCCCCCCCCOC[C@H](COP(=O)([O-])OCC[N+](C)(C)C)OC`: “inactive”.
Same read-out and setting: as for `c1ccc(C2CN3CCSC3=N2)cc1` (stereo unspecified), the figure is 11.2 µM (active).
The same measure, in the same setting: next, `CCCCCCCCCCCCCCC[C@H](O)[C@H](N)CO`: “inactive”.

The next assay relates to TAB165. Described as above. The conditions noted are these: P. falciparum in erythrocytes, SYBR Green DNA, 72 h; series mostly up to 28.7 µM. The method in brief: as §1
In the case of `CC(C)NC[C@H](O)COc1ccc(CC(N)=O)cc1`, the Potency entry was “inactive”.
Still for that read-out and setting: as for `CC(O)C(O)[C@H]1CNc2nc(N)[nH]c(=O)c2N1` (stereo partly specified), the entry is “inactive”; as for `CCCCCCCCCCCCCCCCCCOC[C@H](COP(=O)([O-])OCC[N+](C)(C)C)OC`, “inactive”.
Same read-out and setting: as for `c1ccc(C2CN3CCSC3=N2)cc1` (stereo unspecified), the figure is 5.01 µM (active); as for `CCCCCCCCCCCCCCC[C@H](O)[C@H](N)CO`, “inactive”.

The next assay deals with W2. The description is as above. As to conditions: P. falciparum in erythrocytes, SYBR Green DNA, 72 h; series mostly up to 28.7 µM. Summed up:
as §1
As for `CC(C)NC[C@H](O)COc1ccc(CC(N)=O)cc1`, the Potency entry was “inactive”.
The same measure, in the same setting: next, `CC(O)C(O)[C@H]1CNc2nc(N)[nH]c(=O)c2N1` (stereo partly specified): “inactive”; `CN1C2CCC1CC(OC(c1ccccc1)c1ccccc1)C2` (stereo unspecified): 1.51 µM (active); `CCCCCCCCCCCCCCCCCCOC[C@H](COP(=O)([O-])OCC[N+](C)(C)C)OC`: “inactive”.
The same measure, in the same setting: next, `c1ccc(C2CN3CCSC3=N2)cc1` (stereo unspecified): 1.51 µM (active).
Same read-out and setting: next, `CCCCCCCCCCCCCCC[C@H](O)[C@H](N)CO`: “inactive”.

Test system in another assay: not listed separately
Put plainly: qHTS assay to identify inhibitors of the type 1 interferon - major histocompatibility complex class I in skeletal muscle: Counter screen cell viability and HiBit confirmation (AID 1347412). Further: nearly all actives have a fitted effect of over 60% in size. Further: potency means the concentration at half of the fitted maximal effect. As to conditions: iHSKM muscle cells + IFN-b, HiBiT or CellTiter-Glo, 24 h; HiBiT. Summed up:
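Human myoblast knock-in line, 4.0 ng/ml IFN-beta stimulation, 24 h compound treatment. Endpoints: HiBiT lytic luminescence (HLA-B level) and CellTiter Glo (ATP). Dosing 12 concentrations, 3-fold steps, 46 uM highest final.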
Take `O=c1[nH]c2cc(Cl)ccc2c(O)c1-c1ccc(Oc2ccccc2)cc1`: the Potency is 5.57 µM (active).
The same measure, in the same setting: next, `C=C1C(=O)O[C@@H]2[C@H]3O[C@]3(C)CCC=C(C)CC[C@@H]12`: 8.83 µM (active); `CC[n+]1c(/C=C/C=C2/N(C)c3ccccc3C2(C)C)sc2ccccc21`: 7.01 µM (active); `Brc1c(Br)c(Br)c2[nH]cnc2c1Br`: 14 µM (active).
The same measure, in the same setting: next, `O=C1Cc2c([nH]c3ccc(Br)cc23)-c2ccccc2N1`: 15.7 µM (active).

Staying with this assay, now noted: iHSKM muscle cells + IFN-b, HiBiT or CellTiter-Glo, 24 h; Viability; at 45.9 µM (top of the series).
For `O=c1[nH]c2cc(Cl)ccc2c(O)c1-c1ccc(Oc2ccccc2)cc1`, the activity change, negative = inhibition is -0.671% (inactive).
Regarding `C=C1C(=O)O[C@@H]2[C@H]3O[C@]3(C)CCC=C(C)CC[C@@H]12`, the activity change, negative = inhibition was 52.5% (inactive).
Still for that read-out and setting: next, `Brc1c(Br)c(Br)c2[nH]cnc2c1Br`: 3.14% (inactive); `O=C1Cc2c([nH]c3ccc(Br)cc23)-c2ccccc2N1`: -21.6% (inactive).

In a further assay the target is Nuclear receptor subfamily 1 group I member 2 (Rattus norvegicus) (UniProt Q9R1A7). Put plainly: qHTS assay for small molecule activators of the rat pregnane X receptor (rPXR) signaling pathway (AID 651751; call rule not given here). As to conditions: rPXR reporter cells, luciferase (One-Glo), 24 h.
Nuclear receptor subfamily 1 group I member 2 (Rattus norvegicus), sequence (Q9R1A7 whole entry, looked up): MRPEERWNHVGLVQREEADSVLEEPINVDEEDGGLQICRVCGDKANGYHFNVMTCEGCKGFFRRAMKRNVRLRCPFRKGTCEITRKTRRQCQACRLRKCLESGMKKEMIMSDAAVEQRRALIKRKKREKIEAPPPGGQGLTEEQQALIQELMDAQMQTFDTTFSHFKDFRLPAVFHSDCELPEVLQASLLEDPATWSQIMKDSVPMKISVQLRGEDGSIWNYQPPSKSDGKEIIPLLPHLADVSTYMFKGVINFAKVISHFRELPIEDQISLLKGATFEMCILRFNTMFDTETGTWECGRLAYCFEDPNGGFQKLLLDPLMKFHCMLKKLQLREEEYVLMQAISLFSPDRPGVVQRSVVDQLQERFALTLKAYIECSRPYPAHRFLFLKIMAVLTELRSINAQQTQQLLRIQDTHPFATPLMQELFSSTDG
Consider `CCCc1c(OCCCOc2ccc(OCC(=O)O)cc2)ccc(C(C)=O)c1O`, for which the max response is -1.22% (inactive).
Still for that read-out and setting: next, `NC(=O)c1ccccc1`: -1.26% (inactive); `CCCc1c(-c2ccc(O)cc2)nn(-c2ccc(O)cc2)c1-c1ccc(O)cc1`: -3.52% (inactive).
Same read-out and setting: as for `CC(=O)C(C)=O`, the figure is -4.56% (inactive); as for `CCCCCCCCCCCCCCSCC(=O)O`, 5.54% (inactive); as for `C/C(=C\c1ccc(C(=O)O)cc1)c1ccc2c(c1)C(C)(C)CCC2(C)C`, 1.8% (inactive).

Test system in the next assay: not listed separately
Put plainly: qHTS assay for small molecule activators of the human pregnane X receptor (PXR) signaling pathway (AID 720659; call rule not given here). The conditions noted are these: DPX-2 HepG2 CYP3A4-luciferase, 24 h; series mostly up to 92.3 µM.
As to `NC(=O)c1ccccc1`, the call was inactive.
Still for that read-out and setting: next, `CCCc1c(-c2ccc(O)cc2)nn(-c2ccc(O)cc2)c1-c1ccc(O)cc1`: “inactive”.
Still for that read-out and setting: as for `CC(=O)C(C)=O`, the entry is “inactive”; as for `CCCCCCCCCCCCCCSCC(=O)O`, “inactive”.
